Bioassay records: PubChem, several laboratories
dFosB activator: enhances mouse delta FosB homodimer DNA binding; P13346; purified delta FosB, TAMRA-CDK5 oligo fluorescence polarization; percent of positive-control signal above neutral wells; activation, % at 25 µM; hit rate 0.99% among 340,000; AID 493131;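 active means mean activation above about 17%, with every replicate also reaching it, limit read from the data, passing the limit was not always enough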
Target sequence (P13346 whole entry, looked up): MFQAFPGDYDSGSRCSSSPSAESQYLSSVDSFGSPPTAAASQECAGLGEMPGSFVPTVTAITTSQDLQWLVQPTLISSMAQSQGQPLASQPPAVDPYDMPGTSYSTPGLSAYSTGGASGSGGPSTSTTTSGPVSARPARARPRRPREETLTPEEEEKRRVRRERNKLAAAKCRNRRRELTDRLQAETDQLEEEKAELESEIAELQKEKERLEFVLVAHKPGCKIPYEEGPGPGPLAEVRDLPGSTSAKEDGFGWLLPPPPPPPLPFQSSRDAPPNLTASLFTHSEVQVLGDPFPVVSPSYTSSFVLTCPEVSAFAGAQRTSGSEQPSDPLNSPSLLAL
DYRK1A inh: Dyrk1A (rat) kinase inhibition; AID 504441; Q63470; ADP-Glo luminescence, NFATc1 peptide; inhibition, % at 12.5 µM; hit rate 0.43% among 310,000; in the data active means inhibition above about 50%;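 further: plate controls were vehicle with enzyme for no effect and no enzyme for full effect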
Rtt109 Vps75: inhibitors of Candida albicans Rtt109/Vps75 histone acetyltransferase. Q5AAJ8. purified Rtt109/Vps75, ThioGlo CoA-SH fluorescence, 4 h. inhibition, % at 34.9 µM. hit rate 0.16% among 330,000;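 active means inhibition of at least 50% in every replicate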
esBAF inh: blocks esBAF chromatin remodeling in mouse ES cells; Bmi1-luciferase knock-in reporter, 24 h; 100% = twice the neutral-well signal; AID 602393; hit rate 2% among 350,000; reporter increase, % at 12.5 µM; in the data active means activation above about 40%;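 further: 0% = median of the plate's neutral control wells and 100% = double that signal; a rise in the Bmi1 reporter signal indicates esBAF inhibition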
SMARCA2 act: increases SMARCA2 function in MMTV reporter cells | MG213 cells, MMTV-luciferase reporter, dexamethasone, overnight | activation, % at 9.1 µM | hit rate 1% among 370,000; in the data active means activation above about 7.8%;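 further: 0% = vehicle wells and 100% = reference activator wells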
CDK5 inh: blocks human CDK5/p35 kinase activity; Q00535+Q15078; Recombinant CDK5/p35, ADP-Glo luminescence, 60 min; inhibition, % at 10 µM; hit rate 0.01% among 330,000;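 active means highest replicate inhibition of at least 50% and at least 75% of replicates reaching 50%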;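 further: plate controls were DMSO neutral control for no effect and GW8510 at 10 µM for full effect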
The depositor's hits bear a star; ? = inconclusive; · = no result given. This is a sample that favours compounds with a hit; in the whole collection about 3.2% have one here.

SMILES	dFosB activator	DYRK1A inh	Rtt109 Vps75	esBAF inh	SMARCA2 act	CDK5 inh
O=C(N/N=C/c1ccc(Cl)cc1Cl)c1cccc(F)c1	-5.9	25.0	-2.6	63.4*	3.9	-2.0
NC(=O)c1cccc(-c2coc3c(C(=O)NCc4ccccc4)cccc23)c1	·	·	·	50.0*	-0.4	·
Clc1cccc(CNc2ccn3nc(-c4ccco4)cc3n2)c1	·	·	·	25.3	1.7	·
COC(=O)c1cc(OC)c(OC)cc1NC(=O)c1csc(C)c1	-2.2	0.2	20.8	·	-2.3	0.4
CN(C)c1cccc(C(=O)n2cc(C(=O)c3cc(F)ccc3O)cn2)c1	7.1	5.4	-5.7	51.8*	7.8*	0.9
COc1ccc(-c2nnc(-c3ccc(N)cc3)o2)cc1	-2.6	-4.0	-4.3	24.3	1.0	0.0
Cc1nc2nc(-c3ccc(Cl)cc3)cn2nc1C	-9.3	-10.9	-112.5	·	5.7	0.3
N/C(=N\OC(=O)c1ccccc1Br)c1ccc([N+](=O)[O-])cc1	5.9	-1.2	-1.4	49.5*	6.0	-3.1
COc1ccc(CNc2ccc([N+](=O)[O-])cn2)cc1	-6.1	-1.8	4.2	62.6*	3.6	-0.2
Cc1nc2cc3c(cc2c(C)c1C(=O)OC(C)C)OCO3	-4.2	2.6	2.3	46.0*	3.2	0.3
c1ccc(-c2cnc(-c3ccccc3)nn2)cc1	-3.3	10.8	-0.1	-39.5	7.9*	1.4
COc1ccc(-n2cnc3cc(C(=O)N4CCOCC4)ccc32)cc1	-12.3	6.1	1.6	43.5*	5.6	-0.8
Cc1ccc(S(=O)(=O)NCC[C@H]2CC[C@H](NC(=O)c3cnccn3)[C@H](CO)O2)cc1	·	·	·	-0.4	·	·
C/C(=N\OC(=O)Nc1ccc(Cl)cc1)c1ccc(F)c(F)c1	-11.0	-2.4	-3.0	3.4	5.4	-0.1
CN=C1S/C(=C\c2ccc(Cl)cc2)C(=O)N1C	-8.6	-5.0	-6.1	6.0	2.3	0.4
O=C(COC(=O)Cc1ccccc1[N+](=O)[O-])Nc1nnc(-c2ccccc2)o1	-9.4	8.3	55.7*	·	-3.2	1.1
CN(C)c1ccc(C(CN)c2c[nH]c3ccccc23)cc1 (stereo unspecified)	1.8	·	47.1	39.4*	0.2	0.0
O=C(CCN1C(=O)/C(=C/c2ccc(F)cc2)SC1=S)NCCc1ccc(O)cc1	67.6*	-4.4	-5.2	-3.1	0.3	-0.3
O=C(C[C@H]1C[C@@H]2c3cc(NC(=O)C4CCOCC4)ccc3O[C@@H]2[C@H](CO)O1)NCc1ccc(Cl)cc1	·	·	·	3.2	·	·
COc1ccc(-c2nnc3c4ccccc4c(C)nn23)cc1	-79.9	3.4	19.4	72.0*	6.3	-7.7
CCNC(=O)[C@H]1[C@H](CO)[C@H]2Cn3c(ccc(C4=CCCCC4)c3=O)[C@@H]1N2Cc1ccncc1	·	·	·	-1.3	·	·
Cc1ccc(/C=C/C(=O)Nc2ccc(Oc3ccccc3)cc2)o1	-12.6	-1.0	-13.6	·	-5.2	0.0
Cc1noc(C)c1NC(=O)Nc1ccc2c(c1)C(=O)N([C@H](C)CO)C[C@@H](C)[C@H](CN(C)Cc1ccc(C(F)(F)F)cc1)OCCCC[C@H](C)O2	·	·	·	-0.4	·	·
O=C(NC(=S)Nc1ccccn1)c1ccccc1	-0.8	3.9	-4.9	3.7	3.0	1.9
CCOc1ccc(NC(=O)NC2CCCCCCC2)cc1	-8.1	6.3	-4.6	59.0*	1.4	0.8
SMILES	dFosB activator	DYRK1A inh	Rtt109 Vps75	esBAF inh	SMARCA2 act	CDK5 inh
C[C@H](CO)N1C[C@H](C)[C@H](CN(C)C(=O)Nc2ccccc2)OCCCC[C@H](C)Oc2ccc(NC(=O)C3CCCCC3)cc2C1=O	·	·	·	-2.0	·	·
CC1=C(C)/C(=N\OS(=O)(=O)c2ccccc2)C=CC1=O	-3.3	1.1	147.3*	·	·	-0.8
N#Cc1cccc(NC(=O)COC(=O)c2cc(S(=O)(=O)Nc3ccccc3Cl)ccc2O)c1	2.1	0.4	5.5	10.9	-3.4	-2.1
O=C(c1cccs1)N1N=C(c2ccccc2)CC1c1ccccc1O (stereo unspecified)	30.8*	-2.1	7.9	·	-3.2	0.8
Cc1noc(C)c1NC(=O)N(C)C[C@@H]1Oc2ccc(N(C)C)cc2C(=O)N([C@H](C)CO)C[C@H]1C	·	·	·	2.7	·	·
C[C@H]1CCCCO[C@@H](CN(C)C(=O)Nc2ccccc2)[C@@H](C)CN([C@@H](C)CO)C(=O)c2cc(NC(=O)c3ccccc3)ccc2O1	·	·	·	1.6	·	·
Cc1cc(C(=O)COC(=O)c2ccc(NC(=O)CC#N)cc2)c(C)n1-c1ccc(OC(F)F)cc1	-9.3	11.6	-1.2	·	-7.2	1.5
Cc1nc2cc3ccccc3cc2n1C	0.6	5.5	-0.5	·	-2.8	-2.4
C[C@H](CO)N1C[C@H](C)[C@H](CN(C)CC2CC2)Oc2c(NS(=O)(=O)c3cccs3)cccc2C1=O	·	·	·	-2.3	·	·
CCCCn1c(N)c(N(CC(C)C)C(=O)C2CCN(S(=O)(=O)c3ccc(C)cc3)CC2)c(=O)[nH]c1=O	56.0*	1.5	2.9	5.5	3.4	-0.1
CCc1ccc2nc(NC(=O)Cn3cnc4ccccc4c3=O)sc2c1	154.4*	-2.7	-5.7	45.9	-0.7	2.9
O=C(c1ccccc1F)N1C[C@@H]2[C@H](c3ccccc31)[C@@H](CO)N2C(=O)c1ccc(F)cc1	·	·	·	-6.4	·	·
O=C(Nc1ccc2c(c1)OCCO2)N1CCN(Cc2ccccc2)CC1	-4.1	·	2.0	55.3*	7.8	0.9
COc1ccccc1OCc1cc(C(=O)N(C)CCC2CCOCC2)no1	·	·	·	54.1*	6.5	·
CCOc1ccc(NC(=O)Nc2cccc(C)n2)cc1	0.7	1.4	-6.4	56.8*	3.2	0.4
COc1ccccc1N1CCN(/N=C/c2ccc([N+](=O)[O-])cc2)CC1	-4.7	-0.6	-4.8	?	1.3	-0.1
CN1CCN(C(=O)c2ccccc2NC(=O)c2sc3ccccc3c2Cl)CC1	-12.2	3.4	-5.4	-1.3	2.8	-0.7
O=C(Nc1cccc2ccccc12)c1ccco1	·	·	·	·	-1.5	·
CCOc1ccc(CC(=O)N/N=C/c2cccnc2)cc1	-13.0	-4.3	-4.9	-4.4	1.0	2.0
CCCC(=O)Nc1ccc(C(=O)NNC(=S)NC(=O)c2cccs2)cc1	-5.8	1.5	60.5*	-2.1	1.5	-1.1
C[C@@H]1CN([C@@H](C)CO)S(=O)(=O)c2ccc(-c3ccc(F)cc3)cc2O[C@@H]1CN(C)C(=O)c1ccccc1F	·	·	·	7.9	·	·
CC(=O)Nc1ccc(C(O)(C(F)(F)F)C(F)(F)F)cc1	-6.5	2.8	3.0	-5.9	2.9	-3.5
O=C(COc1ccc(Br)cc1)Nc1ccc(NC(=O)c2ccccc2)cc1	24.9*	-5.8	-6.7	·	-3.3	1.2
CCNC(=S)NNC(=O)c1csc(C(C)C)c1	-1.5	1.4	-0.6	50.0*	3.3	-0.4
